Laboratory results as given in PubChem BioAssay (NCI).
The panel holds about 83,000 compounds, 20% with a hit somewhere; the sample as a whole holds those more often.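 Growth was measured after 48 h exposure to one concentration of compound in 96-well plates. Values under 10 count as active.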 The source made the active and inactive calls.

Tests used:
Assay in all cases: NCI-60 one-dose screen, 48 h (100 = growth as untreated, 0 = no growth, -100 = all killed)
Conditions in all cases: 10 µM unless noted
[1] = system: T-47D breast
[2] = system: BT-549 breast
[3] = system: MDA-MB-435 melanoma
[4] = system: SW-620 colon
[5] = system: MCF7 breast
[6] = system: HCT-116 colon
[7] = system: HCC-2998 colon
[8] = system: KM12 colon

Measured: growth

CC(C)CC1NC(=O)C(CCCN)NC(=O)C(C(C)C)NC(=O)C2CCCN2C(=O)C(Cc2ccccc2)NC(=O)C(CC(C)C)NC(=O)C(CCCN)NC(=O)C(C(C)C)NC(=O)C2CCCN2C(=O)C(Cc2ccccc2)NC1=O (centres undefined)
active: [1] -37.2% | [2] -77.7% | [3] -83.6% | [4] -75.6% | [5] -61.5% | [6] -92.2% | [7] -36.2% | [8] -75%

O=C(/C=C/c1cccc(Nc2ccnc3cc(Cl)ccc23)c1)c1ccc(Cl)cc1
inactive: [1] 39.8% | [2] 54.3% | [3] 56.9% | [4] 24.7% | [5] 27.6% | [6] 14.2% | [7] 71.4% | [8] 62.6%

COc1cnc2c(c1)C(=O)c1c-2n(CCCN2CCC(O)CC2)c(=O)c2cc(F)ccc12
inactive: [7] 13.5%
active: [1] -4.28% | [2] 0.525% | [3] 8.13% | [4] 6.58% | [5] 0.145% | [6] -71.7% | [8] -6.17%

Cc1cn(C(C=O)OC(C=O)CO)c(=O)[nH]c1=O (centres undefined)
inactive: [1] 99.6% | [2] 107% | [3] 106% | [4] 105% | [5] 95.1% | [6] 103% | [7] 119% | [8] 103%

[N-]=[N+]=NCc1cccc(/C(O)=C/C(=O)C(=O)O)c1
inactive: [1] 86.6% | [2] 113% | [3] 140% | [4] 94.9% | [5] 98.6% | [6] 91.3% | [7] 88.5% | [8] 97.4%

CCOC(=O)c1cc2oc(/C=C/c3cc(=O)c4cc(Cl)ccc4o3)cc2[nH]1
inactive: [1] 68.4% | [2] 53.5% | [3] 88.2% | [4] 82.5% | [5] 40.2% | [6] 81.2% | [7] 98.1% | [8] 62.8%

COc1ccc(-c2cc(-c3nnc(SCC(=O)Nc4ccc(C(C)=O)cc4)n3-c3ccccc3)c3ccccc3n2)cc1OC
inactive: [1] 84% | [2] 86.1% | [3] 105% | [4] 104% | [5] 95.2% | [6] 83.4% | [7] 99.6% | [8] 95.9%

C=C1CCC2C3(C)COC(c4ccccc4)OC3CCC2(C)C1C/C=C1/C(=O)OCC1OC(C)=O (centres undefined)
inactive: [1] 71.1% | [2] 103% | [3] 88.6% | [4] 41.4% | [5] 24.9% | [6] 24.9% | [7] 107% | [8] 84.4%

COc1ccc2nc(NC(=O)CN3CCn4c(nnc4C(F)(F)F)C3)sc2c1
inactive: [1] 95% | [2] 96% | [3] 90% | [4] 94.5% | [5] 69.6% | [6] 99.4% | [7] 103% | [8] 79.3%

COc1ccc2c(c1)sc1nc(-c3ccc(N(C)C)cc3)cn12
inactive: [1] 68.7% | [2] 99% | [3] 104% | [4] 104% | [5] 84% | [6] 91.7% | [7] 92% | [8] 75.8%

OCCCc1n(Cc2ccc3ccccc3c2)c2ccccc2[n+]1Cc1ccc2ccccc2c1
active: [2] 5.33% | [3] 0.65% | [5] 9.45% | [8] -20.9%
inactive: [1] 13.2% | [4] 19.3% | [6] 10.4% | [7] 12.5%

NS(=O)(=O)c1ccc(-n2ncc3c(NC4CCCCC4)ncnc32)cc1
inactive: [1] 80.4% | [2] 108% | [3] 92.5% | [4] 113% | [5] 116% | [6] 93.6% | [7] 91.5% | [8] 83.6%

O=C1NC(=S)S/C1=C\c1cc(Br)ccc1O
inactive: [1] 82.9% | [2] 104% | [3] 105% | [4] 97.6% | [5] 106% | [6] 103% | [7] 103% | [8] 90.6%

O=C1c2cccc3c([N+](=O)[O-])ccc(c23)C(=O)N1CCCCl
active: [1] -48.4% [100 µM] | [2] -98.2% [100 µM] | [3] -89.3% [100 µM] | [4] -44.4% [100 µM] | [5] -65.5% [100 µM] | [6] -90.6% [100 µM] | [7] -91.9% [100 µM] | [8] -81.3% [100 µM]

Cn1ccnc1C(=O)/C=C/c1ccc(C(=O)Nc2nc3ccccc3[nH]2)cc1
active: [2] 5.05% | [4] 5.35%
inactive: [1] 49.6% | [3] 18.8% | [5] 19.5% | [6] 23.1% | [7] 45.4% | [8] 14.4%

N#Cc1c(-c2ccccc2)cc(-c2ccccc2)n(CC(=O)O)c1=O
inactive: [1] 45.3% | [2] 25.8% | [4] 32.8% | [5] 34.8% | [6] 39.2% | [7] 82.4% | [8] 41.3%
active: [3] -10.6%

COc1ccc2c3c(ccc2c1)C(=O)/C(=C\O)CC3
inactive: [1] 80.8% | [2] 105% | [3] 111% | [4] 105% | [5] 102% | [6] 88.1% | [7] 104% | [8] 99.5%

N/C(=N\C(N)=N\c1nc2ccccc2s1)c1ccnc(Cl)c1
active: [3] -34.9%
inactive: [1] 60.8% | [2] 38% | [4] 16.8% | [5] 31.5% | [6] 31.7% | [7] 62.7% | [8] 32%

O=C(CC1Sc2ccccc2NC1=O)NNc1cccc(Cl)c1Cl (centres undefined)
inactive: [1] 73% | [2] 89.1% | [3] 95.4% | [4] 87.3% | [5] 92.4% | [6] 87% | [7] 88.5% | [8] 82.7%

O=c1ccn(C2CC=C(CO)O2)c(=O)[nH]1 (centres undefined)
inactive: [1] 96.5% | [2] 106% | [3] 106% | [4] 103% | [5] 92% | [6] 96% | [7] 123% | [8] 103%

c1ccc(COc2ccc(Nc3ncnc4c3cnn4-c3ccccc3)cc2)cc1
inactive: [1] 100% | [2] 106% | [3] 90.1% | [4] 98.7% | [5] 101% | [6] 106% | [7] 108% | [8] 98.2%

NC(=O)c1cc(Br)cc(Br)c1NS(=O)(=O)c1ccccc1
inactive: [1] 99.2% | [2] 103% | [3] 111% | [4] 101% | [5] 99% | [6] 100% | [7] 106% | [8] 106%

CCSc1nc(Nc2ccc(S(=O)(=O)Nc3ccon3)cc2)c(C#N)c(-c2cccc(Br)c2)n1
inactive: [1] 81% | [2] 90.2% | [3] 102% | [4] 110% | [5] 79.2% | [6] 85% | [7] 106% | [8] 95.1%

CC(=O)Nc1c(Cl)cc2c(c1Cl)Cc1cc([N+](=O)[O-])ccc1-2
inactive: [1] 53.4% | [2] 84.4% | [3] 81% | [4] 81.5% | [5] 27.8% | [6] 72.6% | [7] 87.4% | [8] 78.2%

CCOC(=O)CNC(=O)C1(NC(=O)CNC(=O)OCc2ccccc2)CCCC1
inactive: [1] 107% | [2] 98% | [3] 95.6% | [4] 110% | [5] 96.6% | [6] 101% | [7] 105% | [8] 108%

Cc1[nH]c(=O)[nH]c(=O)c1CCSSCCc1c(C)[nH]c(=O)[nH]c1=O
inactive: [1] 96.6% | [2] 105% | [3] 103% | [4] 108% | [5] 87.2% | [6] 101% | [7] 102% | [8] 101%

O=C(Nc1nc2c(C(F)(F)F)cccc2s1)c1cc(Cl)ccc1O
active: [1] -1.67% | [2] -13.4% | [3] 5.71% | [5] 7.63% | [6] -1.3%
inactive: [4] 12.2% | [7] 19.3% | [8] 10.5%

Cc1ccc(C2=Nc3c(ccc4c(C)c(C)c(=O)oc34)OC2)cc1
inactive: [1] 89.8% | [2] 94% | [3] 104% | [4] 108% | [5] 115% | [6] 95.5% | [7] 96.1% | [8] 97.8%
